This is part of a sample that, as a whole, favours compounds with a hit. Of some 83,000 tested, about 20% had one in any assay.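 How to read the values: 0–100, growth inhibition (40 = 60% inhibited); 0, no net growth; -100 to 0, cell death (-40 = 40% of starting cells died; -100 = all dead).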 Values without a mark were called inactive. The source made the active and inactive calls. The calls were made as follows: active = growth percent below 10; inactive = the rest.

For the assay, the system named is SK-MEL-28 melanoma. Description: NCI-60 one-dose screen, 48 h (100 = growth as untreated, 0 = no growth, -100 = all killed). The settings on record: 10 µM unless noted.
In the case of `CCN(CC)CC#CCOC(=O)[C@]1(C)CCC[C@]2(C)[C@H]3C[C@H]4C(C(C)C)=C[C@]3(CC[C@H]21)[C@@H]1C(=O)CCC(=O)[C@@H]14`, the growth was 66.2%. As for `CN1CCN(CC#CCOC(=O)CNC(=O)[C@]23CCC(C)(C)C[C@H]2C2=CC[C@@H]4[C@@]5(C)CC[C@H](O)C(C)(C)[C@@H]5CC[C@@]4(C)[C@]2(C)CC3)CC1`, the figure is 104%.

In the case of `Nc1cc(N)c(S(=O)(=O)O)cc1N=Nc1cc([N+](=O)[O-])ccc1O`, the growth is 102%.

Turning to `COc1ccc2c(c1)Oc1nc(N)c(C#N)c(N)c1C2Sc1ccc(SC)cc1` (stereo not drawn), the growth was 32.7%. As for `CO[C@@]12C=C[C@@]34CCC(=O)N3c3ccccc3[C@@H](O1)C4C2`, the figure is 113%; as for `COc1cc(NC(=O)Nc2cnc(Nc3ccc(N4CCOCC4)cc3)nc2Oc2ccc(F)cc2)cc(OC)c1`, 106%; as for `C/C(=N/Nc1nc2ccccc2n1C)c1ccccn1`, 27.6%. Consider `Cc1cccc(C)c1NC(=O)CN(CC(C)C)CC(O)COc1ccccc1` (stereo not drawn), for which the growth was 109%. To `COC(=O)c1ccc2c(c1)NC(=O)[C@@H]1CCCN21` belongs 106%; to `O=C1c2ccccc2C(=O)c2c1oc1c2c(=O)[nH]c2ccc(Cl)cc21`, -11.8% (active); to `COc1cc(NC(=O)Nc2cnc(Nc3ccc(N4CCOCC4)cc3)nc2Oc2ccc(C(F)(F)F)cc2)cc(OC)c1`, 116%. As for `COc1ccc(C(=O)c2cc(F)c(F)c(OC)c2F)cc1OC(=O)CCl`, the figure is 57.9%.

Take `Nc1c(C(=O)Nc2cccc3ccccc23)sc2nc3c(cc12)CCCCC3`: the growth was 71.7%. To `O=c1[nH]c2ccccc2cc1-c1nc2ccncc2[nH]1` belongs 95.7%. In the case of `C=C1C(=O)O[C@H]2[C@H]1CC/C(COC(=O)NCc1nc3ccccc3[nH]1)=C\CC[C@@]1(C)O[C@@H]21`, the growth was 73.1%. Take `Cc1cccc(C)c1NCc1nnc(-c2ccco2)o1`: the growth was 110%. As for `Nc1c(C(=O)Nc2ccccn2)sc2nc3c(cc12)CCCC3`, the figure is 64.8%; as for `Cc1c(Cl)cccc1NC(=O)c1sc2nc3c(cc2c1N)CCCCC3`, 72.6%. On to `CCSc1nc(Cl)c(C#N)c(-c2ccc(F)cc2)n1`, for which the growth is 101%. As for `CCc1n(Cc2ccc3ccccc3c2)c2ccccc2[n+]1Cc1ccc2ccccc2c1`, the figure is 69.8%. Consider `NC(=O)CN1C(=O)c2ccccc2C1=O`, for which the growth is 106%. As for `O=C1C(=O)c2c(nc3ccc(C(F)(F)F)cn23)-c2ccccc21`, the growth was -84.3% (active). As for `COc1cccc(NC(=O)Nc2ccc(Nc3ncnc4[nH]c(C)c(C)c34)cc2)c1`, the figure is 104%; as for `NC(=O)c1ccc2nc3c(n2c1)C(=O)C(=O)c1ccccc1-3`, -82.2% (active). As for `O=C(O)c1cc(N=Nc2ccc(-c3ccc(N=Nc4c(S(=O)(=O)O)cc5ccc(Nc6ccccc6)cc5c4O)cc3)cc2)ccc1O`, the figure is 107%; as for `C=C1C(=O)O[C@H]2[C@H]1CCC(/C=N/c1ncc(Br)cc1N)=C\CC[C@@]1(C)O[C@@H]21`, -25.8% (active); as for `Cc1nc2sc(C(=O)Nc3ccccc3Cl)c(N)c2cc1C(C)O` (stereo not drawn), 84.7%.

For the compound `COc1ccc(/C=C/C(=O)c2ccc(NC(=O)CSc3nnc(-c4ccc(OC)c(OC)c4)n3-c3ccccc3)cc2)cc1`, the growth is 95.8%. As for `O=c1c2ccccc2n(CC(O)CN2CCCC2)c2c(Br)cccc12` (stereo not drawn), the figure is 96.9%; as for `O=C(CCCCCCCCC(=O)Nc1cccc(C2=NCCN2)c1)Nc1cccc(C2=NCCN2)c1`, 92.8%. To `Cc1ccc(C(=O)/C(=C/c2ccc([N+](=O)[O-])cc2)S(=O)Cc2ccccc2)cc1` (stereo not drawn) belongs 17.1%; to `COc1ccc(-c2nc(C#N)c(NCC(c3ccc(Cl)cc3)N3CCCCC3)o2)cc1` (stereo not drawn), 94.3%; to `O=C1CC(c2ccc(O)c(O)c2)Oc2cc(O)c([C@@H]3O[C@H](CO)[C@@H](O)[C@H](O)[C@H]3O)c(O)c21` (stereo partly drawn), 107%. As for `CCCn1c2cc(OCc3cn(-c4ccc(Cl)cc4)nn3)ccc2c2ccnc(C)c21`, the figure is 92.3%; as for `COc1ccccc1C(=O)/C=C/c1cc2cccc(OC)c2[nH]c1=O`, 2.94% (active). On to `O=[N+]([O-])c1ccc(N=Nc2c(O)c(N=Nc3cc([N+](=O)[O-])cc([N+](=O)[O-])c3O)cc(N=Nc3cc(S(=O)(=O)O)cc4cc(S(=O)(=O)O)cc(O)c34)c2O)cc1`, for which the growth is 99%.

With `COc1cc(N=Nc2cc(S(=O)(=O)O)cc3cc(S(=O)(=O)O)cc(O)c23)c(C)cc1N=Nc1c(S(=O)(=O)O)cc2cc(Nc3ccccc3)ccc2c1O`, the growth was 109%. As for `C=C1C(=O)O[C@H]2[C@H]1CC/C(COC(=O)/C=C/c1cccnc1)=C\CC[C@@]1(C)O[C@@H]21`, the figure is 43.7%.

The values above are taken from PubChem BioAssay (NCI).
